From PubChem
Shown are actives, neighbours in structure and some others; about 3.4% of the full set was active somewhere.
MITF primary: MITF inhibitors, primary screen, biochemical, AlphaScreen, human; Microphthalmia-associated transcription factor (Homo sapiens), O75030; AlphaScreen MITF homodimerization, bead proximity signal; inhibition, % at 2.6 µM; 0.91% of 650,000 active; AID 1259374, 2018; in the data active = inhibition above about 50%
Target sequence (O75030 whole entry, looked up): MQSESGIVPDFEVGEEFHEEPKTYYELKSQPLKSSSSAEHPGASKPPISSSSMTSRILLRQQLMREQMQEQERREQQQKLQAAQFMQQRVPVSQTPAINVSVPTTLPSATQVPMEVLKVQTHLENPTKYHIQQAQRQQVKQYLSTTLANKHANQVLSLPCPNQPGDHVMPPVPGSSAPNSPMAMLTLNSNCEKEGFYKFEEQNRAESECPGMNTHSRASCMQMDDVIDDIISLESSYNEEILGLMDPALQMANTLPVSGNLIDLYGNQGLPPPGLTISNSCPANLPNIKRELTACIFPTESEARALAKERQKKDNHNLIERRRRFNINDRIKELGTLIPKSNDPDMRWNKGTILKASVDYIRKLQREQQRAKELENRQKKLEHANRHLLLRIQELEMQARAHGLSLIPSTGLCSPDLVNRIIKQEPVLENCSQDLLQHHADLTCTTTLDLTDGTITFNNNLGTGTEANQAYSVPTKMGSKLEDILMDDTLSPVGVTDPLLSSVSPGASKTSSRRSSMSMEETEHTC
GPR151 activ: activators of human GPR151, primary screen, cell-based, PathHunter beta-arrestin, luminescence. AID 1508602, 2020. PathHunter beta-arrestin GPR151 cells. 1% of 650,000 active. G-protein coupled receptor 151 (Homo sapiens), Q8TDV0. activation, % at 11.2 µM; in the data active = activation above about 4.9%
FBW7 act: FBW7 E3 ligase activators, primary screen, biochemical, AlphaScreen, human; 0.13% of 650,000 active; AlphaScreen FBW7–phospho-cyclin E peptide binding, activator screen; normalized activity (activation), % at 26.1 µM; F-box/WD repeat-containing protein 7 (Homo sapiens), Q969H0; in the data active = normalized activity above about 1.9%;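 also: purified mutant Fbw7 with reduced substrate affinity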
TEAD-YAP block: TEAD-YAP interaction inhibition, primary screen, TEAD-YAP interaction inhibitor project, luminescence, HEK-TIYL cells. TEAD-Gal4/YAP UAS-luciferase luminescence. inhibition, % at 9.12 µM. 1.4% of 640,000 active; in the data active = inhibition above about 32%
A number is an active result; – = inactive; · = no result shown.

SMILES	MITF primary	GPR151 activ	FBW7 act	TEAD-YAP block
NNc1nc(Nc2ccccc2)nc(Nc2ccccc2)n1	–	–	–	35
COc1ccc(NC(=O)NC2(C(=O)NCc3ccncc3)CCCCC2)cc1	–	–	–	–
C=CCn1c(=NC(=O)c2ccco2)sc2cccc(OC)c21	–	–	–	–
O=C(NNC(=O)C1CC1c1ccccc1)OCC1c2ccccc2-c2ccccc21 (stereo unspecified)	–	–	–	–
N#CC(C#N)=C1C(Cl)=C(N2CCCCC2)c2ccccc21	–	–	–	–
O=c1c(O)c(-c2cc(O)c(O)c(O)c2)oc2cc(O)ccc12	78	–	–	–
CC(=O)N1CCSc2cc(S(=O)(=O)NCCCc3ccccc3)ccc21	–	–	–	34.8
CCOC(=O)C1=C(C)NC(=O)NC1c1ccc(OCc2ccccc2)cc1 (stereo unspecified)	–	–	–	–
Cc1cc(-c2cnc(N3CCCC3)nc2C2CCCN(C(=O)c3ccco3)C2)on1 (stereo unspecified)	–	–	–	51.0
COC(=O)c1cccc(NC(=O)COc2ccc(C(C)C)cc2)c1	–	–	–	–
CCC(=O)N=c1n(CC(=O)c2ccccc2)c2ccccc2n1Cc1ccc(Cl)cc1	–	–	–	–
N#Cc1ccccc1NC(=O)C(=O)NCCC1CCCCN1S(=O)(=O)c1cccs1 (stereo unspecified)	–	–	–	–
CC1(C)CC(=NNC(=O)c2n[nH]c3c2CCCC3)CC(C)(C)N1	–	–	–	39
COc1ccc(OC)c(N(CC(=O)Nc2ccccc2F)S(C)(=O)=O)c1	–	–	–	–
CCn1c(Cc2ccccc2)nnc1SCC(=O)Nc1cc(C)on1	–	–	–	–
COc1ccc(/C=C2/C(=O)ON=C2c2ccccc2)cc1	–	–	–	–
NC(=O)C1(N2CCCCC2)CCN(CC(=O)Nc2ccc(F)c(Cl)c2)CC1	–	–	–	–
O=C(N/N=C/c1ccc(O)cc1O)c1nn(Cc2ccccc2)c(=O)c2ccccc12	–	–	–	64.2
c1ccc(CN2CCC(Nc3nc(NC4CC4)c4ncn(-c5ccsc5)c4n3)CC2)cc1	–	–	–	36.0
CC(C)(C)OC(=O)NCCCC1=CC2=CC(=O)C(C)(OC(=O)CCc3ccccc3)C(=O)C2=CO1 (stereo unspecified)	–	–	–	·
OCC1CCN(C2CCCN(Cc3cccc(Cl)c3)C2)CC1 (stereo unspecified)	–	–	–	–
CCOC(=O)c1[nH]c2c(c1C)C(=O)CC(c1ccc(F)cc1)C2 (stereo unspecified)	–	–	2.3	49
CCCNc1ccnc2c(-c3ccsc3)cnn12	–	–	–	54
CC(C)n1cnc2c(NCc3cccnc3)nc(Nc3nccc4ccccc34)nc21	–	–	–	31.9
CC(NC(=O)C1(c2ccc(Cl)cc2)CCCC1)c1nc(-c2ccncc2)n[nH]1 (stereo unspecified)	–	–	–	–
SMILES	MITF primary	GPR151 activ	FBW7 act	TEAD-YAP block
CC(=O)N1CCc2c(sc(NC(=O)/C=C/c3cccs3)c2C(N)=O)C1	–	–	–	41
CCOc1ccc(NC(=O)c2ccc(C(C)(C)C)cc2)cc1	–	–	–	–
COC(=O)c1cc(N=C/C(Br)=C/c2ccccc2)cc(C(=O)OC)c1	–	–	–	–
Cc1cc(NC(=O)CSc2nc3ccccc3c(=O)n2CCCC(=O)N2CCCC2)n[nH]1	–	–	–	54
COc1cccc(/C=C2\SC(=S)N(CCCCCC(=O)O)C2=O)c1	–	–	–	66
CCCC(=O)Nc1cc(OC)c(NC(=O)c2cccnc2)cc1OC	–	–	–	–
Cc1[nH]n(-c2ccc(Cl)cc2)c(=O)c1C=Nc1ccc(S(=O)(=O)N2CCCCC2)cc1	–	–	–	–
CC(=O)OC(C(=O)NCc1ccco1)c1ccc(C(F)(F)F)cc1 (stereo unspecified)	–	–	–	–
COc1cccc(CNC(=O)c2ccc3nc(-c4ccc(C)cc4)c(-c4ccc(C)cc4)nc3c2)c1	–	–	–	–
CC(=O)Oc1ccc(N(C(C)=O)S(=O)(=O)c2ccc(F)cc2C)c2ccccc12	–	–	–	–
c1cncc(CCNc2ccc3ncc(-c4cc5ccccc5s4)n3n2)c1	–	–	–	72.6
O=C(NCCCN1CCCC1=O)c1ccc2snnc2c1	–	–	–	–
O=C(Nc1nc(-c2ccccc2)cs1)c1cc([N+](=O)[O-])ccc1Cl	–	–	–	33
CCCNC(=O)c1ccc2nc(N3CCc4ccccc4C3)sc2c1	–	–	–	–
CN(C)c1ccc(C(=O)NCc2ccc3c(c2)CCO3)cc1	–	–	–	–
CCN=C1NN=C(c2ccc(C)cc2)CS1	–	–	–	73
Cc1cccc(C(=O)Nc2ccc(C)cc2[N+](=O)[O-])c1	–	–	–	–
Cc1nn(C)c(C)c1-c1nc(NC2CCN(Cc3ccccc3)CC2)c2ncn(C(C)C)c2n1	–	–	–	72.0
c1ccc(Cc2nc3ccc(Nc4nccc(-c5cncc(N6CCOCC6)c5)n4)cc3o2)cc1	–	–	–	–
COc1cccc(/C=N\NC(=O)c2n[nH]c3c2CCC3)c1	–	–	–	36.3
CCC(C)(C)c1ccc(OCC(=O)Nc2cccc(C(=O)O)c2)cc1	–	–	–	38
c1cncc(CNc2nc(NC3CC3)c3ncn(-c4ccsc4)c3n2)c1	–	–	–	39.9
Cc1cc(C(=O)CN2C(=O)C3CC=CCC3C2=O)c(C)n1CC1CCCO1 (stereo unspecified)	–	–	–	36
CC(C)N(CCNC(=O)c1cccc(Oc2ccccc2)n1)C(C)C	–	–	3.1	–
CCOCCCN1C(=O)CCC1CCNCc1cccc(F)c1 (stereo unspecified)	–	–	–	–
SMILES	MITF primary	GPR151 activ	FBW7 act	TEAD-YAP block
Cc1ccc(C2CC(c3ccc(F)cc3)=NN2c2ccccc2)o1 (stereo unspecified)	–	–	1.9	–
O=C(Oc1ccccc1)c1cc2ccccc2oc1=O	–	–	–	–
Cc1cccc(CC(=O)Nc2cnn(-c3cccc(C(=O)N4CCCO4)c3)c2)c1	–	–	–	–
Cn1c(=O)c2c(nc(CN3CCN(c4cccc(Cl)c4)CC3)n2CC(=O)C(C)(C)C)n(C)c1=O	–	–	–	–
CC1=NN(C(N)=S)C(=O)C1N=Nc1ccccc1C (stereo unspecified)	–	–	–	–
COc1ccccc1-c1cnc(N)c(N[C@H](C)c2ccccc2)n1	–	–	–	–
c1ccc(NNc2nc3ccccc3s2)cc1	–	–	–	35.8
COc1ccc(C)cc1NC(=O)CCN1CCOCC1	–	–	–	–
CN(C)c1ccc(/C=N/NC(=O)c2[nH]ncc2Br)cc1	–	–	–	32
Cc1ccc(C(=O)C2C(c3cccs3)C(C#N)(C#N)C3C=Cc4ccccc4N23)cc1 (stereo unspecified)	–	–	–	43
CC1=NN(c2nc3ccccc3o2)C(=O)/C1=C\N(C)C	–	–	–	92.4
